# Results: PubChem BioAssay
# Values without a mark were called inactive. The rule behind the calls is not given here.
# Tested on: Aerobactin synthetase IucA (Klebsiella pneumoniae hvKP1)
# Assay: IucA enzyme inhibition, primary screen, biochemical, Spectrum library (AID 1346200);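 note: 100% = wells without compound and 0% = wells lacking enzyme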
# Conditions: malachite green pyrophosphate, A620, at 8 µM, hits give low values
row,Compound,activity remaining [%]
1,NC(=O)c1ccc[n+]([C@@H]2O[C@H](COP(=O)([O-])OP(=O)(O)OC[C@H]3O[C@@H](n4cnc5c(N)ncnc54)[C@H](O)[C@@H]3O)[C@@H](O)[C@H]2O)c1,108
2,O=C1C=CC2=C3c4cc(O)c(O)cc4C[C@@]3(O)COC2=C1,120
3,C[C@]12C=CC(=O)C=C1CCC1C2[C@@H](O)C[C@@]2(C)C1CC[C@]2(O)C(=O)COC(=O)CCC(=O)O (stereo not given in full),111
4,CC(C)=CCC[C@](C)(O)C1CC=C(C)CC1 (stereo not given in full),118
5,O=C(/C=C/c1ccccc1)O[C@H]1C[C@@H](O)[C@]2(O)C=CO[C@@H](O[C@@H]3O[C@H](CO)[C@@H](O)[C@H](O)[C@H]3O)[C@H]12,108
6,O=c1c2ccccc2oc2ccc(O)cc12,122
7,CN(N=O)C(=O)N[C@@H]1[C@@H](O)[C@H](O)[C@@H](CO)O[C@@H]1O,112
8,C[n+]1c2cc(N)ccc2cc2ccc(N)cc21,111
9,CC(=O)N[C@@H](Cc1c[nH]c2ccccc12)C(N)=O,122
10,CC(=O)Oc1ccc(O)cc1,122
11,Cc1cc2nc3c(=O)[nH]c(=O)nc-3n(CC(O)C(O)C(O)CO)c2cc1C (stereo not given),106
12,COc1ccccc1/C=C\C(=O)O,90.4
13,COc1c(OC)c2occc2c2oc(=O)ccc12,122
14,CCOC(=O)[C@H](CCc1ccccc1)N[C@@H](C)C(=O)N1Cc2ccccc2C[C@H]1C(=O)O,95.9
15,C[C@H]1COc2c(N3CCN(C)CC3)c(F)cc3c(=O)c(C(=O)O)cn1c23,113
16,C=CCCCCCCCCCCCC(O)CC(O)CO (stereo not given),76.1
17,COc1ccc(-c2coc3cc(O)cc(O)c3c2=O)cc1,98.7
18,CC(C)=CCOc1cc2oc(=O)ccc2cc1O,109
19,COc1ccc2cc3[n+](cc2c1OC)CCc1cc2c(cc1-3)OCO2,86.3
20,COc1ccc2c(c1OC)OC[C@@H](c1ccc(OC)c(OC)c1OC)C2,95.9

row,Compound,activity remaining [%]
1,CC(C(=O)O)c1cccc(Oc2ccccc2)c1 (stereo not given),118
2,CN1C2CC[C@@H]1CC(OC(=O)[C@H](CO)c1ccccc1)C2 (stereo not given in full),102
3,Cc1ccc(-c2cc(C(F)(F)F)nn2-c2ccc(S(N)(=O)=O)cc2)cc1,95
4,CC(C)=CCc1c(O)cc2oc(C)cc(=O)c2c1O,118
5,O=c1c(O)c(-c2ccccc2)oc2cc(O)ccc12,100
6,C[C@@H]1CC[C@]2(C(=O)O)CC[C@]3(C)C(=CCC4[C@@]5(C)CC[C@H](O)C(C)(C)C5CC[C@]43C)C2[C@H]1C (stereo not given in full),128
7,CCCCCC(=O)Cc1cc(O)cc(O)c1C(=O)Oc1cc(CC(=O)CCCCC)c(C(=O)O)c(OC)c1,106
8,CC(C)C[C@@H](NC(=O)OCC1c2ccccc2-c2ccccc21)C(=O)O,119
9,O=C(O)c1ccccc1Nc1cccc(C(F)(F)F)c1,116
10,O=C1C[C@@H](c2ccc(O)cc2)Oc2cc(O)cc(O)c21,95.7
11,C[C@]12C=CC(=O)C=C1CCC1C3C[C@@H](O)[C@](O)(C(=O)CO)[C@@]3(C)C[C@H](O)[C@@]12F (stereo not given in full),125
12,O=C1c2ccccc2C(=O)c2c1ccc(O)c2O,112
13,CC(=O)Oc1c(-c2ccccc2)oc2c(CC=C(C)C)c3c(c(OC(C)=O)c2c1=O)C=CC(C)(C)O3,98.4
14,CC1=C2C(=CO[C@H](C)[C@H]2C)C(=O)C(C(=O)O)=C1O,94.3
15,N#Cc1ccc2c(c1)N(CCCN1CCC(O)CC1)c1ccccc1S2,111
16,CC(=O)O[C@H]1CC[C@@]2(C)C(=CCC3C2CC[C@@]2(C)C3CC[C@@H]2C(C)CCCC(C)C)C1 (stereo not given in full),124
17,NC[C@H]1O[C@H](O[C@H]2[C@H](O)[C@@H](O[C@H]3O[C@H](CO)[C@@H](O)[C@H](N)[C@H]3O)[C@H](N)C[C@@H]2N)[C@H](N)[C@@H](O)[C@@H]1O,108
18,CN1C(C)(C)CCCC1(C)C,82.7
19,CC[C@]1(O)CC2CN(CCc3c([nH]c4ccccc34)[C@@](C(=O)OC)(c3cc4c(cc3OC)N(C=O)[C@H]3[C@@](O)(C(=O)OC)[C@H](OC(C)=O)[C@]5(CC)C=CCN6CC[C@]43[C@@H]65)C2)C1 (stereo not given in full),82.4
20,CO[C@@]12[C@@H]3NC3CN1C1=C(C(=O)C(N)=C(C)C1=O)[C@@H]2COC(N)=O (stereo not given in full),95.4

row,Compound,activity remaining [%]
1,C=C1C(=O)O[C@@H]2C3OC3(C)CC/C=C(\C)CC[C@@H]12 (stereo not given in full),105
2,C=CCSC[C@@H](N)C(=O)O,98.6
3,O=C1c2c(O)cccc2Cc2cccc(O)c21,92.3
4,O=C(O)c1cc(=O)c2c(OCC(O)COc3cccc4oc(C(=O)O)cc(=O)c34)cccc2o1,115
5,NC(N)=NCCC[C@@H](NC(=O)[C@@H](N)Cc1ccc(O)cc1)C(=O)O,110
6,CC(=O)NC(C(=O)O)C(C)(C)SN=O (stereo not given),97
7,NC(=O)c1ncn(C2O[C@H](CO)[C@@H](O)[C@H]2O)c1N (stereo not given in full),99.1
8,COc1ccc(C(=O)CC(=O)c2ccc(C(C)(C)C)cc2)cc1,104
9,CC(COc1ccccc1)NC(C)[C@H](O)c1ccc(O)cc1 (stereo not given in full),119
10,CC1=C2[C@H]([C@@H](C)CC[C@@H]2/C=C(\C)C(=O)O)[C@@H](O)C1,116
11,COc1ccc2c(c1)OC/C(=C\c1ccc(OC)c(O)c1)C2=O,120
12,CC(=O)N=c1sc(S(N)(=O)=O)nn1C,86.3
13,Nc1ccc(C(=O)O)c(O)c1,108
14,O=C(O)c1ccccc1C(=O)Nc1ccc(S(=O)(=O)Nc2nccs2)cc1,98.2
15,CCC(CCC(C)[C@H]1CCC2C3CC=C4C[C@@H](O)CC[C@]4(C)C3CC[C@@]21C)C(C)C (stereo not given in full),114
16,N[C@@H]1[C@@H](O)[C@H](O)[C@@H](CO)O[C@H]1O,80.8
17,C[C@H]1O[C@H](O[C@H]2[C@H](O)[C@@H](O)[C@@H](O[C@H]3[C@H](O)[C@@H](O)C(O)O[C@@H]3CO)O[C@@H]2CO)[C@H](O)[C@@H](O)[C@@H]1N[C@H]1C=C(CO)[C@@H](O)[C@H](O)[C@H]1O (stereo not given in full),107
18,C/C1=C/CC(C)(C)/C=C/C/C(C)=C/CC1,122
19,C[C@]12CCC(=O)C=C1C=CC1C2CC[C@@]2(C)C1CC[C@@]21CCC(=O)O1 (stereo not given in full),119
20,CC1CCCC(C)N1NC(=O)c1ccc(Cl)c(S(N)(=O)=O)c1 (stereo not given),121
